Results on 5 molecules are retold here after PubChem BioAssay.

Each structure is given as a SMILES string. Results filed as inconclusive are left out. Activity calls are given as the source filed them.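 Rule for the calls, unless noted: active = binding below the plate cutoff, the plate median minus 3 SD, with a reading above zero; inconclusive = below the plate cutoff but reading exactly zero; inactive = the rest.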 Peptide text beside a SMILES is read from it. * marks the point of attachment. Boc = CC(C)(C)OC(=O)*

Assay [1] in a line: rapamycin-like changes in RPL19A-GFP expression – cell-based, S. cerevisiae, multiplex flow cytometry, primary screen (AID 1862; in the data active = percent of DMSO control GFP below about 86%;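 note: lower values mimic rapamycin by blocking the RPL19A rise seen in DMSO cells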). Particulars: S. cerevisiae RPL19A-GFP strain, flow cytometry fluorescence, 3 h; at 10 µM; stronger effect = lower value.
A short description of assay [2]: TOR pathway GLN3 branch reporter MEP2-GFP changes – S. cerevisiae, multiplex flow cytometry, primary screen (AID 1867;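 active = GFP response, as percent of the DMSO control, above the screen-wide mean plus 3 SD, about 139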;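 note: median GFP channel fluorescence of barcode-gated MEP2-GFP cells measured by flow cytometry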). The following applies: S. cerevisiae MEP2-GFP strain, 3 h, at 10 µM, stronger effect = higher value, 100% means same as DMSO wells. A general note: Flow cytometry measures light scatter and fluorescence of single cells or particles in a stream.
The nature of assay [3]: TOR pathway RTG branch CIT2 reporter changes – S. cerevisiae, GFP fusion, multiplex flow cytometry, primary screen (AID 1870;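 active = percent response above a set limit, the screen-wide mean plus 3 SD, cut at about 130% in these data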;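 note: barcoded CIT2-GFP strain pooled with four other GFP strains with rapamycin as positive control; median GFP fluorescence per well over plate mean of DMSO wells so 100% = DMSO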). The following applies: S. cerevisiae CIT2-GFP expression, 3 h, at 10 µM, stronger effect = higher value.
A short description of assay [4]: TOR pathway LAP4-GFP level changes – S. cerevisiae, multiplex flow cytometry, primary screen (AID 1873;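 active = GFP signal, as percent of the solvent control, above the screen mean plus 3 SD, about 149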). Particulars: S. cerevisiae LAP4-GFP expression, 3 h, at 10 µM, stronger effect = higher value.
The nature of assay [5]: yeast AGP1-GFP level changes, GLN3 branch – cell-based, multiplex flow cytometry, S. cerevisiae, primary screen (AID 1887;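 active = GFP signal above the screen-wide mean plus 3 SD, that is over about 124.5% of the solvent control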;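 note: AGP1-GFP fusion strain of S. cerevisiae within a five-strain barcoded multiplex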). The following applies: 3 h, at 10 µM, stronger effect = higher value.
Assay [6] in a line: reduced mouse 2C T cell binding to pMHC/ICAM-1 vesicles – MLPCN validation set, flow cytometry, LFA-1/ICAM-1 modulator project, pilot screen (AID 2523;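 active = response below a set limit, under 55% cells CD8-positive and vesicle-bound, and CD8 cells' 90th-percentile brightness under 279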;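 for vesicle binding response: mean PE anti-B7-1 fluorescence of CD8+ cells relative to row control; 100% = QL9-loaded vesicles with DMSO vehicle in the same plate row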). Particulars: 2C mouse CD8+ T cells, at 7 µM, stronger effect = lower value; double positive events: measured here: CD8+/vesicle+ event percentage.
Assay [7] deals with Integrin beta-1 (Homo sapiens) + Integrin alpha-4 (Homo sapiens) (UniProt P13612+P05556). Put plainly: alpha4beta1 integrin LIBS antibody binding reduction – U937 cells, HUTS-21 mAb, flow cytometry, validation set, VLA-4 allosteric modulator project, pilot screen (AID 2674;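 active = inhibition above 50%, about 3 SD of the validation set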;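 note: antibody binding induced by the VLA-4 ligand LDV present at three times its Kd; 0% = LDV ligand with antibody and no compound and 100% = antibody without LDV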). Particulars: HUTS-21 LIBS mAb binding, at 6.7 µM, stronger effect = higher value, binding induced by LDV ligand.
A short description of assay [8]: calorie-restriction mimetic ROS inhibitors, yeast – validation compound set, pilot screen (AID 2706;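 active = superoxide response below 65% of plate, a cut near 3 SD across the whole screen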;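 note: yeast exposed to compound for one week at 30 degrees C before staining; 100% = mean of all compound wells on the same plate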). Particulars: S. cerevisiae aging, superoxide DHE fluorescence; at 10 µM, stronger effect = lower value.
Assay [9] addresses Beta-adrenergic receptor kinase 1 (Homo sapiens) (UniProt P25098). Put plainly: GRK2 binders displacing RNA aptamer, biochemical, validation, human GRK2, bead flow cytometry (AID 488806;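 active = aptamer binding inhibition above 30%, about 3 SD of noise from non-fluorescent compounds; inactive = inhibition at or below 30%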). The following applies: bead-bound GRK2, FAM-aptamer displacement, at 10 µM, stronger effect = higher value.
For assay [10], the target named is AP-2 complex subunit beta (Homo sapiens) (UniProt P63010). Description: beta-arrestin/AP2 interaction blockers – biochemical, validation set, GST-AP2 beads, flow cytometry, pilot screen (AID 504541;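 active = inhibition above 54%, about 3 SD of non-fluorescent compounds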;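 note: AP2 carries R879A mutation and is captured from E. coli lysate; bead-bound FITC arrestin peptide fluorescence measuring arrestin peptide binding to AP2; 0% = DMSO wells and 100% = excess unlabeled arrestin peptide control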). The following applies: FITC arrestin peptide, at 10 µM, stronger effect = higher value, AP2 beta2 appendage fragment, R879A mutant.
The nature of assay [11]: cytosolic pH regulators acting via V-ATPase – S. cerevisiae, pHLuorin, HTS validation (AID 504600; in the data active = response above about 15%;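 note: plate controls were DMSO for no effect and reference compound for full effect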). Particulars: V-ATPase proton transport, at 10 µM, stronger effect = higher value.
Assay [12] has as its system anti-desmoglein-3 scFv antibody binding to human DSG3. Put plainly: blockers of pathogenic pemphigus antibody–desmoglein-3 binding – biochemical, validation compound set, bead-based, flow cytometry, pilot screen (AID 588368).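 Note: signal is the median channel fluorescence of bead-bound GFP antibody.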 Particulars: Protein G beads, DSG3-Fc, scFv-GFP binding, at 10 µM, stronger effect = lower value.
The nature of assay [13]: Nile Red efflux blockade in pump-expressing yeast – validation compound set, multiplex, phenotypic, pilot screen (AID 588506;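 active = efflux inhibition above 0.42, the validation set average plus 4 SD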;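 note: Nile Red retained in cells so higher fluorescence means more efflux inhibition; 0 = negative control wells and 1 = enniatin B 25 µM full block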). Particulars: S. cerevisiae pump-expressing triplex, Nile Red efflux flow cytometry; at 10 µM; stronger effect = higher value; the pumps come from Candida albicans.
For assay [14], the target named is ATP-binding cassette sub-family B member 6 (Homo sapiens) (UniProt Q9NP58). Put plainly: blockers of ABCB6-driven porphyrin uptake – K562-ABCB6 cells, flow cytometry, validation set, pilot screen (AID 588550;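 active = inhibition above the screen-wide mean plus 3 SD, about 51%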;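 note: 0% = DMSO wells and 100% = benzethonium chloride 70 µM positive control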). The following applies: K562-ABCB6 porphyrin accumulation, 1 h, at 10 µM, stronger effect = higher value.
Assay [15] can be described thus: AML differentiation inducers, ER-HoxA9 marrow cells – cell-based, GFP/MAC1 double positive, flow cytometry, validation set, primary screen (AID 588685;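 active = differentiation response of at least 50%, scaled between solvent and reference control, from cells with both markers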;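 note: compound exposure lasts four days before antibody staining and flow analysis; 0% = DMSO wells and 100% = 5 µM fulvestrant positive control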). Particulars: stronger effect = higher value, normalized: vehicle 0, fulvestrant 100.

Beta-adrenergic receptor kinase 1 (Homo sapiens), sequence (P25098 whole entry, looked up): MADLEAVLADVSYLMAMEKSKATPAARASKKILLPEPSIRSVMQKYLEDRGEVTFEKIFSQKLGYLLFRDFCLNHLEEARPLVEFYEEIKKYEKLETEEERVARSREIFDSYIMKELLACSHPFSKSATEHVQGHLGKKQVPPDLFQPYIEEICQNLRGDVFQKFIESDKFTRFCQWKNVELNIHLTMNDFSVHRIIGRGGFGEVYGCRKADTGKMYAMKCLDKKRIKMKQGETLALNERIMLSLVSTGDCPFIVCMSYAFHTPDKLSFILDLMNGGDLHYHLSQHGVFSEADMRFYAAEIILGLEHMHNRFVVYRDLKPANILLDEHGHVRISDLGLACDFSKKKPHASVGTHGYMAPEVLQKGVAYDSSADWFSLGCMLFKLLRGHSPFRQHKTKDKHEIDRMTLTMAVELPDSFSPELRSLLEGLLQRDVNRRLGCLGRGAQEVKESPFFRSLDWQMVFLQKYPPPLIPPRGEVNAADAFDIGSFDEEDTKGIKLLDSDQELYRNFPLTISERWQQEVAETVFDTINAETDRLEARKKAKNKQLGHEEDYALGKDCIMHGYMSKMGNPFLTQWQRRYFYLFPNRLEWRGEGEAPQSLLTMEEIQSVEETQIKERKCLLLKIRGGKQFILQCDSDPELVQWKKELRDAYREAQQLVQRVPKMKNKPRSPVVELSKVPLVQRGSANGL
Integrin beta-1 (Homo sapiens) + Integrin alpha-4 (Homo sapiens), sequence (P05556 whole entry, looked up): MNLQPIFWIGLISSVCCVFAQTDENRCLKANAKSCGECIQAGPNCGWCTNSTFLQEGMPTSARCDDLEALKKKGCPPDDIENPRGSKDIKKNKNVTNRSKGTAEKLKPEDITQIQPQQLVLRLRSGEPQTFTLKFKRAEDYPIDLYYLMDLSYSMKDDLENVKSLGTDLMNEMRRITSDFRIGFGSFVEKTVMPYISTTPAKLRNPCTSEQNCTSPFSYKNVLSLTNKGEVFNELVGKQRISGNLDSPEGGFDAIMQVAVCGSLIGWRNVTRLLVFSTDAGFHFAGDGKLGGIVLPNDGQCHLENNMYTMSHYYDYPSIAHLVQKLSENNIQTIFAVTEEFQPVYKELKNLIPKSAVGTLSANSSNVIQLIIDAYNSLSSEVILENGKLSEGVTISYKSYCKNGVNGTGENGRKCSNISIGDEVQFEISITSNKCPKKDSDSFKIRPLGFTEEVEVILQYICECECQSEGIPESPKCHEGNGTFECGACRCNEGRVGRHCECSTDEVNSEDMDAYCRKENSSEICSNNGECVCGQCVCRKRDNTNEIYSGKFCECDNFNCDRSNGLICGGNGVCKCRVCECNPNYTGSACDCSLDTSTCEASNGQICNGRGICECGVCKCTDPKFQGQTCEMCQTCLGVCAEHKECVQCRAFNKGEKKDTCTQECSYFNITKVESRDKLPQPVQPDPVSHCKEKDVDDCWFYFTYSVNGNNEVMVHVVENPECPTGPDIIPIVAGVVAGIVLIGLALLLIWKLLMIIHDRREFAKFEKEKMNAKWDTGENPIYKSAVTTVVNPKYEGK
Integrin beta-1 (Homo sapiens) + Integrin alpha-4 (Homo sapiens), sequence (P13612 whole entry, looked up): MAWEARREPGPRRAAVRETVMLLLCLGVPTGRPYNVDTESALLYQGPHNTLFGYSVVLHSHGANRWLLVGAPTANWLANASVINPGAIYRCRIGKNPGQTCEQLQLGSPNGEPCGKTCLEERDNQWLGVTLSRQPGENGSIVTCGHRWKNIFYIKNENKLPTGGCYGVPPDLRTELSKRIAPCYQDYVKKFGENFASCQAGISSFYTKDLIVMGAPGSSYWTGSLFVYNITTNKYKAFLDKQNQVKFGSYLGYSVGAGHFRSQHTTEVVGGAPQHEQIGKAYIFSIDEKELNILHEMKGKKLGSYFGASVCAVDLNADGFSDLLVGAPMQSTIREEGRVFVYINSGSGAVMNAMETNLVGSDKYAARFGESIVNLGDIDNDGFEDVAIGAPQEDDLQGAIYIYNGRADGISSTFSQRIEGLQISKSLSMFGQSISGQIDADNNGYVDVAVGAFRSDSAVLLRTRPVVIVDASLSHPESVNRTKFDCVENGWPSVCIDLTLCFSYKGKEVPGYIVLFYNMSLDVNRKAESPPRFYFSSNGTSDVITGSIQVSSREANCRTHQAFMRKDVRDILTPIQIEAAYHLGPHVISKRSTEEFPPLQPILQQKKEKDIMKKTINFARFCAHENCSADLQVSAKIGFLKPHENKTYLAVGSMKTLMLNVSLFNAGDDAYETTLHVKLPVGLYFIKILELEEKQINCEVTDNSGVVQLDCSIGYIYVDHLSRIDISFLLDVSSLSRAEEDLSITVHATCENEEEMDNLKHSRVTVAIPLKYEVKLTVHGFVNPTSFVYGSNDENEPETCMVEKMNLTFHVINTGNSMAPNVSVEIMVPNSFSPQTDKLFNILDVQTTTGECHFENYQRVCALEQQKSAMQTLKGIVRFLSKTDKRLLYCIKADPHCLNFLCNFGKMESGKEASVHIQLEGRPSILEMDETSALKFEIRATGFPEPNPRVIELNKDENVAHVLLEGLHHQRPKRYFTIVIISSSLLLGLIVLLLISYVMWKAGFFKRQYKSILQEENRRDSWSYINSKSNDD
ATP-binding cassette sub-family B member 6 (Homo sapiens), sequence (Q9NP58 whole entry, looked up): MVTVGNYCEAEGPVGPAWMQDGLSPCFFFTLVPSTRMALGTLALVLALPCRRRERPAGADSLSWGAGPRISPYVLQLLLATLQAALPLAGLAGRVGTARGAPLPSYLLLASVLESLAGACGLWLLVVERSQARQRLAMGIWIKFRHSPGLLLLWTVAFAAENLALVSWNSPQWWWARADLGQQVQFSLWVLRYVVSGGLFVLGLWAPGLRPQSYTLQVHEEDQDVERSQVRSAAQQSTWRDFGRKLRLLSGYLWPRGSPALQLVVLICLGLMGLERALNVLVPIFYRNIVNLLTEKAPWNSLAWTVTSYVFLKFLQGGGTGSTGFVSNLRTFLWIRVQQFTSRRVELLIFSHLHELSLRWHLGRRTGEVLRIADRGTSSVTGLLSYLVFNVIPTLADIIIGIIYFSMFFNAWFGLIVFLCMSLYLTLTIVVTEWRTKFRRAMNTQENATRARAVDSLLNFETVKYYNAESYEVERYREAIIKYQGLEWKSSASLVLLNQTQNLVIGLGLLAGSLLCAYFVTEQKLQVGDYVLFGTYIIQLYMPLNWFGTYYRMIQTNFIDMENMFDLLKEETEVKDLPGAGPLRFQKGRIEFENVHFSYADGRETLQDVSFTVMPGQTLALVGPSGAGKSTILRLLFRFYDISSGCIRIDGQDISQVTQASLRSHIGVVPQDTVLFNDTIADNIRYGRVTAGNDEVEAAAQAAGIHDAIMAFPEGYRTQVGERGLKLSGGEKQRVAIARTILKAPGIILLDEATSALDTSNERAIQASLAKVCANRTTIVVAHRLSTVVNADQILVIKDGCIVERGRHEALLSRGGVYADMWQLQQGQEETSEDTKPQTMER
AP-2 complex subunit beta (Homo sapiens), sequence (P63010 whole entry, looked up, the tested form may be a part, one chain of several): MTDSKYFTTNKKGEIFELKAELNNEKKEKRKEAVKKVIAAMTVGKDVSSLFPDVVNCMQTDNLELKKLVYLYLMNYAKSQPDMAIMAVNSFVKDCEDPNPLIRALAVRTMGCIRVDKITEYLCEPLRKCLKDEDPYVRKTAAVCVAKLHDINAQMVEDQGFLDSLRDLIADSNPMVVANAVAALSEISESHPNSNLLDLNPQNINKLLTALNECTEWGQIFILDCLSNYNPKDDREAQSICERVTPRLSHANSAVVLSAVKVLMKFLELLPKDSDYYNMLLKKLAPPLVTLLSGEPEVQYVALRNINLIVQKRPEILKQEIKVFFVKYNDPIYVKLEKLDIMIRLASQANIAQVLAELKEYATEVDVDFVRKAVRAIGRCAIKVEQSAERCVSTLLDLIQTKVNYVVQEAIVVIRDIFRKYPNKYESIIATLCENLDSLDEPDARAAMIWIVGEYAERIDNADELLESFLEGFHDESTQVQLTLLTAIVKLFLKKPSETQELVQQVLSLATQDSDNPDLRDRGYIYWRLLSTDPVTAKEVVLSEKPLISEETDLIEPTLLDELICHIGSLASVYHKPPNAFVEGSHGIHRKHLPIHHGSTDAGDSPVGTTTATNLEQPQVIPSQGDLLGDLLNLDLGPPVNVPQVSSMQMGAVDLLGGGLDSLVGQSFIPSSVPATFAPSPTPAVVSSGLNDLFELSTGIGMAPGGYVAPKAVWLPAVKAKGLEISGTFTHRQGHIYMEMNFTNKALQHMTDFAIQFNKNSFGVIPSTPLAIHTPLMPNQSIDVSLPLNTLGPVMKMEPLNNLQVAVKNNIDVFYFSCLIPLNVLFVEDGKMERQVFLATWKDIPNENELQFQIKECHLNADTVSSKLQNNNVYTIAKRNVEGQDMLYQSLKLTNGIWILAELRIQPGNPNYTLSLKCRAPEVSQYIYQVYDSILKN

In general, inhibition refers to the drop in the measured response relative to a control, in per cent. `CCOc1cc(C)cc2oc(=O)cc(-c3ccccc3)c12`: in assay [1], the percent of DMSO control GFP was 99.5% (inactive). The GFP response vs DMSO in assay [2] was 105% (inactive); in assay [4] it was 123% (inactive). In assay [3], the percent response of DMSO control is 92% (inactive). Besides, the GFP response, % of DMSO in assay [5] was 92.8% (inactive). For the same molecule, the double positive events in assay [6] came to 54.7%. Besides, in assay [6], the vesicle binding response is 138% (inactive). The inhibition in assay [7] was -5.84% (inactive); in assay [10], 14.1% (inactive); in assay [14], 5% (inactive). For the same molecule, the superoxide response (% of plate) in assay [8] is 88.9% (inactive). Besides, the aptamer binding inhibition in assay [9] is 4% (inactive). In [11], the response was 8.03% (inactive). Moreover, the binding (% of control) in assay [12] was 102% (inactive). Besides, the efflux inhibition (fraction of control) in assay [13] was 0.18 (inactive). Moreover, the differentiation response in [15] is -16.4% (inactive).
With `COc1ccc(CCNC(=S)NC(=O)/C=C/c2ccc(C)cc2)cc1OC`, in assay [1], the percent of DMSO control GFP is 101% (inactive). Besides, the values for the GFP response vs DMSO in assay [2] and in assay [4] were 107% (inactive) and 103% (inactive), respectively. The percent response of DMSO control in [3] was 106% (inactive). Moreover, the GFP response, % of DMSO in [5] is 95.4% (inactive). For the same molecule, the double positive events in assay [6] was 51.6%. The vesicle binding response in assay [6] is 136% (inactive). The inhibition in assay [7] is 3.49% (inactive); in assay [10], 13.3% (inactive); in assay [14], 4% (inactive). For the same molecule, the superoxide response (% of plate) in assay [8] is 98.2% (inactive). In addition, the aptamer binding inhibition in [9] was 2% (inactive). The response in assay [11] is -1.1% (inactive). Further, in [12], the binding (% of control) was 106% (inactive). Besides, in assay [13], the efflux inhibition (fraction of control) was 0.22 (inactive). For the same molecule, the differentiation response in [15] is -8.27% (inactive).
`C=CCc1cccc2cc(C(=O)Nc3ccc(CC(=O)O)cc3)c(=O)oc12`: the percent of DMSO control GFP in assay [1] is 98.6% (inactive). Besides, the GFP response vs DMSO in assay [2] was 106% (inactive); in assay [4], 100% (inactive). Besides, in assay [3], the percent response of DMSO control is 94.9% (inactive). In addition, the GFP response, % of DMSO in assay [5] is 97.8% (inactive). In [6], this molecule yielded a double positive events of 63.1%. In [6], the vesicle binding response is 207% (inactive). Besides, the inhibition in assay [7] was -2.11% (inactive); in assay [10], 28.6% (inactive); in assay [14], 5% (inactive). Moreover, the superoxide response (% of plate) in assay [8] was 141% (inactive). Also, the aptamer binding inhibition in assay [9] is 2% (inactive). In assay [11], the response is -3.63% (inactive). Further, in assay [12], the binding (% of control) was 100% (inactive). For the same molecule, in assay [13], the efflux inhibition (fraction of control) was 0.1 (inactive). For the same molecule, the differentiation response in assay [15] was 7.87% (inactive).
In the case of `CC(C)(C)OC(=O)N1CCCC1C(=O)NC(Cc1ccccc1)C(=O)O` (stereo not drawn) (Boc-Pro-Phe-OH; configuration not given here), in [1], the percent of DMSO control GFP is 101% (inactive). In addition, the GFP response vs DMSO was 98.9% (inactive) in assay [2] and 104% (inactive) in [4]. The percent response of DMSO control in assay [3] is 104% (inactive). In assay [5], the GFP response, % of DMSO is 102% (inactive). The same molecule had a double positive events in [6] of 61.4%. Moreover, the vesicle binding response in assay [6] was 186% (inactive). The inhibition in assay [7] is 13.8% (inactive); in [10], 9.73% (inactive); in assay [14], 10% (inactive). In addition, the superoxide response (% of plate) in [8] is 92.5% (inactive). Also, the aptamer binding inhibition in assay [9] is -1% (inactive). In addition, in assay [11], the response is 4.48% (inactive). Besides, the binding (% of control) in [12] is 101% (inactive). Also, the efflux inhibition (fraction of control) in assay [13] was 0.22 (inactive). Moreover, in assay [15], the differentiation response is 7.87% (inactive).
On to `c1ccc2c3c(c(CN4CCCCC4)cc2c1)COC3`, for which the percent of DMSO control GFP in assay [1] was 109% (inactive). In addition, the values for the GFP response vs DMSO in [2] and in [4] were 116% (inactive) and 122% (inactive), respectively. Besides, in [3], the percent response of DMSO control was 127% (active). In addition, the GFP response, % of DMSO in assay [5] is 104% (inactive). The molecule further returned a double positive events in assay [6] of 38%. Also, the vesicle binding response in assay [6] is 176% (inactive). Also, the inhibition in assay [7] is -8.64% (inactive); in assay [10] it was -17.7% (inactive); in assay [14] it was 11% (inactive). Also, the superoxide response (% of plate) in assay [8] was 116% (inactive). Moreover, the aptamer binding inhibition in assay [9] is -6% (inactive). Further, the response in assay [11] is 4.2% (inactive). The binding (% of control) in [12] was 107% (inactive). The efflux inhibition (fraction of control) in [13] is -0.12 (inactive). Besides, in assay [15], the differentiation response was -14.7% (inactive).
